# Test results as given in PubChem BioAssay AID618 (Sanford-Burnham Center for Chemical Genomics, 2007).
# The whole screen tested about 87,000 compounds, of which about 540 (0.62%) were called active. No rule for the calls is given here. The list comes from a sample in which actives are over-represented; it also holds similar structures and randomly drawn compounds. Where a call stands in place of a potency, no number is given. Potency and affinity values are given separately.
# Assay: inhibitors of MT1-MMP promoter transcription, cell-based, luciferase reporter, luminescence (AID 618);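 also: actives suppress MT1-MMP promoter-driven transcription so potencies describe inhibitors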
# Conditions: MT1-MMP promoter luciferase reporter cells
row,SMILES,outcome
1,CCC(=O)Nc1cc2nn(-c3ccccc3)nc2cc1Cl,active
2,CCOC(=O)c1nn(-c2cc(C(=O)OC)cc(C(=O)OC)c2)cc1O,inactive
3,O=C(Nc1ccncc1)c1ccc2c(c1)OCCO2,inactive
4,O=C(CC(=O)c1cc(Cl)ccc1O)c1ccccc1,inactive
5,Cc1ccc(C2C(C#N)=C(N)Oc3n[nH]c(C)c32)cc1 (stereo unspecified),inactive
6,CC(=O)N1CCc2cc(S(=O)(=O)CCC(=O)O)ccc21,inactive
7,COc1ccccc1NC(=O)c1ccc(N)cc1,inactive
8,CCC1CCCCN1C(=O)Cn1c(C(=O)OC)cc2ccsc21 (stereo unspecified),inactive
9,O=C(c1cccs1)N(Cc1ccco1)c1nc(-c2ccc(F)cc2)cs1,inactive
10,Cc1c(C(=O)OCCOC(C)C)[nH]c2c1C(=O)CC(c1ccco1)C2 (stereo unspecified),active
11,c1c2c(cc3sc(N4CCCCC4)nc13)OCO2,active
12,CCC/C(O)=C1\C(=O)CC(C)(C)CC1=Nc1ccccc1OC,inactive
13,CCOC(=O)c1[nH]c(C)c(C(=O)NCCCOC(C)C)c1C,inactive
14,CCOc1ccccc1NC(=O)C1CCCN(C(=O)NCc2ccccc2)C1 (stereo unspecified),inactive
15,O=S(=O)(NCCOCC(F)(F)C(F)F)c1ccc2oc3ccccc3c2c1,inactive
16,CCc1ccc2c(c1)C(C)=CC(C)(C)N2,inactive
17,CCN(CC)CCOC(=O)c1cccc(Cl)c1,inactive
18,CCc1cc(=O)oc2cc(OCC(=O)N3CCc4ccccc43)ccc12,inactive
19,O=C(c1cccn2c(=O)c3cc(Br)ccc3nc12)N1CCN(c2ccccn2)CC1,inactive
20,COc1cc(C(=O)N2CCN(C(=O)c3ccccc3)CC2)cc(OC)c1OC,inactive
21,CCCOC(=O)c1[nH]c2c(c1C)C(=O)CC(c1ccc(OC)c(OC)c1)C2 (stereo unspecified),inactive
22,Cc1nc2ccc(N)cc2s1,inactive
23,CN1CCN(Cc2cc(COCc3ccccc3)c3cccnc3c2O)CC1,inactive
24,Nc1ccc(-c2nc3ccc(-c4nc5ccccc5o4)cc3[nH]2)cc1,inactive
25,CCCCCc1ccc(-c2ccc(=O)[nH]n2)cc1,inactive

row,SMILES,outcome
1,Cc1ccc(Cn2c(Sc3nnc(C)s3)nc3c2c(=O)[nH]c(=O)n3C)cc1,inactive
2,c1c2c(cc3sc(N4CCOCC4)nc13)OCCO2,active
3,Cc1cnc(C)c(N2CCC(C(=O)NC(C)c3cccs3)CC2)n1 (stereo unspecified),inactive
4,Cc1ccc(-c2nnc(Nc3ccccc3)o2)cc1,active
5,c1cncc(CNc2c3c(nc4nnnn24)CCCC3)c1,inactive
6,FC(F)(F)c1cc(-c2ccco2)nc(-n2nnc3ccccc32)n1,inactive
7,Cc1nnc(SCC(=O)Nc2cc(C(F)(F)F)ccc2N2CCOCC2)o1,inactive
8,COC(=O)c1ccc(-c2nc3ccc(C)cc3o2)cc1,inactive
9,C=CCOC(=O)C1=C(C)NC(=O)NC1c1cn(-c2ccccc2)nc1-c1cccs1 (stereo unspecified),inactive
10,CNc1nnc(-c2ccncc2)s1,inactive
11,CCOCc1nnc(NC(=O)CCc2ccccc2)s1,inactive
12,O=C(CSc1nnc(-c2cccs2)o1)c1cccs1,inactive
13,c1ccc(Cn2nnc3c(N4CCOCC4)ncnc32)cc1,inactive
14,COCC(C)n1c(C)cc(C(=O)CSc2ccc(NC(C)=O)cc2)c1C (stereo unspecified),inactive
15,COc1ccc2c(c1)CC/C(=C\Nc1ccc3c(c1)OCO3)C2=O,inactive
16,COCC(C)Nc1ncnc2c1cnn2-c1ccc(Cl)cc1 (stereo unspecified),inactive
17,Cc1cccc(-n2ncc3c(N4CCC5(CC4)OCCO5)ncnc32)c1,inactive
18,CCc1ccc2oc(-c3cc(N)cc(C)c3O)nc2c1,inactive
19,O=C(Nc1ccccc1C(=O)N1CCN(c2ccccc2)CC1)c1ccco1,inactive
20,COc1ccc(OC)c(S(=O)(=O)NCCO)c1,inactive
21,Cc1ccc2nc(-c3cccc(S(=O)(=O)N(C)C)c3)cn2c1,inactive
22,COc1ccc(C2C(C(C)=O)=C(O)C(=O)N2CCO)c(OC)c1 (stereo unspecified),inactive
23,Oc1ccccc1-c1cc(-c2ccc3c(c2)OCCO3)n[nH]1,active
24,CCOc1ccc(-c2cc(CCCC(=O)NCCc3ccccc3)no2)cc1,inactive
25,CCC1(N(C(C)=O)c2ccc(OC)cc2)C(=O)c2ccccc2C1=O,inactive

row,SMILES,outcome
1,Cc1ccc(Oc2cc(-n3nc(C)cc3C)ncn2)cc1,inactive
2,Cn1c(=O)c2c(nc(CN3CCN(c4ccccc4)CC3)n2CCCc2ccccc2)n(C)c1=O,inactive
3,CCOc1nc(C)ccc1-c1noc(-c2ccco2)n1,inactive
4,O=C(CCN1C(=O)c2ccccc2C1=O)Nc1ccccn1,inactive
5,COCCCNC(=O)c1cccc(C(=O)NCCCOC)c1,inactive
6,CCN(CC)c1ccc2c(c1)OC(N)=C(C#N)C2c1cccnc1 (stereo unspecified),active
7,CCOC(=O)CNC(=O)CSc1ncnc2c1cnn2-c1ccccc1,inactive
8,CC(C)(O)c1cc(=O)sc2nc3ccccc3n12,inactive
9,COc1ccc(NC(=O)N2CCCC2C(=O)NCc2ccc(F)cc2)cc1 (stereo unspecified),inactive
10,CCOC(CNC(=O)c1cccn2c(=O)c3cc(Cl)ccc3nc12)OCC,inactive
11,O=C(Cn1cnc2ccccc2c1=O)OCC(=O)c1ccc2c(c1)OCCO2,inactive
12,O=C(CCl)Nc1cccc(-c2cnc3ccccc3n2)c1,active
13,CC(=O)c1ccc(Oc2cc(C)nc(NCc3ccccc3)n2)cc1,inactive
14,O=C(Oc1ccnc2cc(Cl)ccc12)N1CCOCC1,inactive
15,CN(CC(=O)NCCN1CCCCCC1)S(=O)(=O)c1cccc2nsnc12,inactive
16,CCC(C)C1C(C#N)=C(N)Oc2n[nH]c(-c3ccccc3)c21 (stereo unspecified),inactive
17,O=C(CN1C(=O)c2ccccc2S1(=O)=O)Nc1cccnc1,inactive
18,Cc1ccc2nc(NC(=O)c3cccs3)sc2c1,active
19,O=C(Nc1ccccc1)N1CCc2ccccc21,inactive
20,CCCn1c(=O)c2c(c3ccccc31)OCC(=O)N2,inactive
21,Cc1nc2ncnn2c(C)c1CCC(=O)Oc1ccccc1,inactive
22,COc1ccccc1C(=O)Nc1nnc(-c2ccco2)s1,inactive
23,COc1ccccc1NC(=S)NNC(=O)c1ccccc1,inactive
24,Cc1cc(NCCCn2ccnc2)n2nc(C)c(-c3ccccc3)c2n1,inactive
25,Cc1csc2ncc(C(=O)Nc3ccc(C(F)(F)F)cc3)c(=O)n12,inactive

row,SMILES,outcome
1,CC1CCc2nc(NC(=O)c3ccco3)sc2C1 (stereo unspecified),active
2,O=C(CCN1C(=O)C2C3C=CC(C3)C2C1=O)N1CCN(c2ccccc2Cl)CC1 (stereo unspecified),inactive
3,COc1cccc(NC(=O)CCN2C(=O)c3ccccc3S2(=O)=O)c1,inactive
4,O=C(Nc1nc2ccc(Cl)cc2s1)c1ccco1,inactive
5,N=C1C(c2ccc(Br)cc2)=C(O)C2CCc3ccccc3N12 (stereo unspecified),inactive
6,N#Cc1c(/N=C/c2ccc(Br)s2)sc2c1CCC2,inactive
7,O=C(/C=N/O)Nc1ccccc1C(=O)O,inactive
8,Nc1ccc(-c2nc3c(Cl)c(N)ccc3[nH]2)cc1,inactive
9,c1ccc2c(c1)c1c3n2CCNC3CCC1 (stereo unspecified),inactive
10,c1ccc(C2=Nn3c(nnc3-c3ccncc3)SC2)cc1,inactive
11,CCn1c(C)nc2cc(-c3nnc(-c4c(-c5ccccc5)noc4C)o3)ccc21,inactive
12,C=CCc1c(C)c(C#N)c2nc3ccccc3n2c1N1CCN(C)CC1,inactive
13,CC(C)CNC(=O)CSc1ccc(Cl)cc1,inactive
14,Cn1c(/C=C/c2ccc([N+](=O)[O-])o2)nc2ccccc2c1=O,active
15,Cc1nc(NC2=NCN(CCN3CCOCC3)CN2)nc2c(C)cccc12,inactive
16,O=C(O)c1ccc(COc2cccc(CO)c2)cc1,inactive
17,CC(=O)c1ccc(NC(=O)C(C)Sc2nnnn2C)cc1 (stereo unspecified),inactive
18,CCn1cnc2c1c(=O)n(Cc1csc(-c3ccccc3)n1)c(=O)n2Cc1ccccc1,inactive
19,Cc1ccc2oc(-c3cccc(NC(=O)C4CCCO4)c3)nc2c1 (stereo unspecified),inactive
20,CC1=CC(=C2C(=O)c3ccccc3C2=O)C=C(C)O1,inactive
21,O=C(c1ccc(CS(=O)(=O)c2ccccc2)o1)N1CCOCC1,inactive
22,CC(C)c1ccc2oc(-c3cc(N)ccc3O)nc2c1,inactive
23,Nc1ccc(O)c(-c2nc3ccccc3s2)c1,inactive
24,Cc1nc(-c2ccccc2)cs1,inactive
25,CC(C)CNC(=O)c1ccccc1NC(=O)c1ccccc1N(C)S(C)(=O)=O,inactive

row,SMILES,outcome
1,O=c1[nH]c(CN2CCN(c3ccc([N+](=O)[O-])cc3)CC2)nc2ccsc12,inactive
2,O=C(Cc1cccs1)NCc1cccs1,inactive
3,O=c1/c(=C\c2cccn2-c2ccccc2)sc2nc3ccccc3n12,inactive
4,Cc1oc2c(c1C(=O)c1ccccc1)C(=O)C(=O)c1ccccc1-2,active
5,COc1cccc(-c2cn3nc(C)c(C)nc3n2)c1,inactive
6,O=C(c1ccccc1-c1ccccc1)N1CCCC1,inactive
7,Cc1ccc2nc(-c3cccc(-c4nc5ccc(C)cc5o4)n3)oc2c1,inactive
8,CCOC(=O)c1c(C)sc2c1N(C(=O)CN(CC)CC)c1cc(Cl)ccc1S2,inactive
9,O=C(NCc1ccccc1)c1ccc(Oc2ccc(C(=O)NCc3ccccc3)cc2)cc1,inactive
10,CCOc1ccc(NC(=O)c2cnccn2)cc1,inactive
11,CCCOC(=O)c1[nH]c2c(c1C)C(=O)CC(c1cccs1)C2 (stereo unspecified),active
12,Cc1c(C(=O)OCC2CCCO2)[nH]c2c1C(=O)CC(c1ccco1)C2 (stereo unspecified),inactive
13,O=C(NC1CC1)c1ccc(-c2nc3ccccc3s2)s1,active
14,c1ccc(-n2nnnc2SCc2ccccn2)cc1,inactive
15,Cc1cc2nc(NC3=NCN(CCCN4CCOCC4)CN3)nc(C)c2cc1C,inactive
16,c1ccc2oc(-c3ccc4nc[nH]c4c3)nc2c1,inactive
17,Cc1ccc(C(=O)Nc2nc3ccccc3s2)s1,inactive
18,O=C(CCC1CCCC1)Nc1ccc(OCC(=O)N2CCOCC2)cc1,inactive
19,Cc1cc(C(=O)CN2C(=O)C3CC=CCC3C2=O)c(C)n1-c1ccccc1 (stereo unspecified),inactive
20,c1ccc2sc(-c3ccc4c(c3)OCO4)nc2c1,inactive
21,COc1cccc(NS(=O)(=O)c2ccc3[nH]cc(C(=O)NC4CC4)c(=O)c3c2)c1,inactive
